± gives the standard deviation of the averaged measurements. Whole data set: some 33,000 sequences, median “E-score (rank enrichment, -0.5 to 0.5)” near -0.0028, cut for the highest 2% near 0.23. What follows is part of a selection rich in the highest values, with near analogues and random picks from the rest.
test system: 2Sb-muMax20 (muMax20 with two 1,3-bis(methyl)benzene Cys staples, A13C/A17C and Q88C/A92C, C-terminal Lys); test: PBM 8-mer E-score (E-score (rank enrichment, -0.5 to 0.5)); higher = stronger preferential binding
Description: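 Protein binding microarray (universal PBM chip covering all 10-mers in fixed probe flanks) with chemically synthesized human Max(13-93) bHLH-LZ analogs (not full-length Max) bearing noncanonical residues (hArg, Tha, Aib, Nle at 65) and aromatic Cys staples. Read-out per 8-mer (and its reverse complement): E-score (rank-based enrichment, -0.5 to 0.5) and Z-score of median probe intensity.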

| Sequence | PBM 8-mer E-score |
| --- | --- |
| AGCACGTA | 0.128 ± 0.038 |
| ACGTGTTG | 0.258 ± 0.013 |
| CCCGCCTC | 0.0922 ± 0.074 |
| GCACCAGA | -0.126 ± 0.045 |
| AATACAAC | 0.218 ± 0.053 |
| AACGTGCG | 0.152 ± 0.016 |
| AGCGTGCC | -0.0325 ± 0.041 |
| CCCGCCAC | 0.239 ± 0.034 |
| AATTACCA | 0.217 ± 0.039 |
| AGTACCCC | 0.129 ± 0.038 |
| CCTGCGAA | -0.0794 ± 0.0094 |
| AATAGCAA | 0.106 ± 0.11 |
| ATTACAGC | 0.0657 ± 0.05 |
| GGTAATTA | 0.24 ± 0.0065 |
| CCCACCCG | 0.335 ± 0.042 |
| CGCCCACG | -0.0314 ± 0.056 |
| AACCCCTA | 0.176 ± 0.0048 |
| CCCGCCCG | 0.116 ± 0.12 |
| CTGTCATC | 0.0122 ± 0.062 |
| CGTGGCAG | -0.0638 ± 0.045 |
| GCGTGATA | 0.113 ± 0.028 |
| AAGGCCGA | -0.0488 ± 0.013 |
| CCAGATCG | -0.185 ± 0.061 |

| Sequence | PBM 8-mer E-score |
| --- | --- |
| CGACGGAA | -0.109 ± 0.041 |
| CATAAATA | 0.293 ± 0.029 |
| CGATCAGA | -0.199 ± 0.015 |
| CCAGGTGA | -0.197 ± 0.057 |
| AACATATG | 0.182 ± 0.013 |
| AGTGTTGG | 0.043 ± 0.048 |
| AAAACCAC | 0.121 ± 0.013 |
| AGAATTGA | -0.00649 ± 0.005 |
| CATGTACG | 0.311 ± 0.024 |
| AGGGGGAG | -0.0302 ± 0.048 |
| AACCACGG | -0.276 ± 0.0092 |
| ACGAATGG | 0.073 ± 0.041 |
| GTAATTAC | 0.2036 ± 0.0011 |
| GTTCCGTA | -0.187 ± 0.024 |
| AGTGCGAC | -0.0265 ± 0.057 |
| TTAGATAA | 0.113 ± 0.021 |
| CTTGTACA | 0.0642 ± 0.09 |
| ATTTTAGA | 0.0196 ± 0.021 |
| CATACAAG | 0.0617 ± 0.023 |
| CGATCCAA | -0.286 ± 0.0083 |
| ACGGAAGA | -0.0282 ± 0.0086 |
| ACTATATA | 0.285 ± 0.058 |
| AAGCAATC | 0.256 ± 0.026 |

| Sequence | PBM 8-mer E-score |
| --- | --- |
| CCCACCCA | 0.387 ± 0.029 |
| CAATAATG | 0.0644 ± 0.019 |
| ATCTGTCG | 0.089 ± 0.014 |
| CCAACAGC | -0.068 ± 0.0017 |
| AGTTAATG | 0.232 ± 0.025 |
| AATATGTG | 0.139 ± 0.033 |
| CAATAATC | 0.189 ± 0.047 |
| AATCACGT | 0.26 ± 0.025 |
| CCCACCCC | 0.307 ± 0.058 |
| ACCCCTAG | 0.11 ± 0.029 |
| CACGCGTA | 0.199 ± 0.021 |
| AACTTGGG | 0.304 ± 0.015 |
| GCACGTTA | 0.1 ± 0.012 |
| GATCTTGA | 0.246 ± 0.03 |
| ATTAGTTA | 0.233 ± 0.039 |
| GTGTAGTA | 0.125 ± 0.052 |
| CACGCGGG | 0.115 ± 0.007 |
| GACATACA | 0.235 ± 0.0046 |
| AGTGATTA | 0.0652 ± 0.034 |
| CGGTACCC | -0.133 ± 0.015 |
| CTACGTGA | 0.0198 ± 0.047 |
| CCCCACCA | 0.162 ± 0.035 |
| CCTGGTTA | -0.0217 ± 0.078 |

| Sequence | PBM 8-mer E-score |
| --- | --- |
| CTCTTTGA | -0.0279 ± 0.036 |
| AATGCGCT | 0.0765 ± 0.063 |
| ACATTTTA | 0.242 ± 0.054 |
| ACCCGCCC | 0.274 ± 0.11 |
| GAACGATA | 0.0756 ± 0.039 |
| CTGGTCCC | -0.186 ± 0.015 |
| ATGGCCAG | 0.113 ± 0.0052 |
| CACGAGAA | -0.0119 ± 0.064 |
| ATTGTATA | 0.273 ± 0.017 |
| AGAACACG | 0.104 ± 0.028 |
| AACCATTG | -0.163 ± 0.044 |
| GACGTGCC | -0.174 ± 0.023 |
| AGCGTGGC | -0.119 ± 0.04 |
| ACGTCGGC | 0.0307 ± 0.079 |
| ATATGAAA | 0.268 ± 0.017 |
| ATACACAC | 0.0901 ± 0.038 |
| GCTGTGCA | -0.0668 ± 0.075 |
| ATGGTGCA | 0.196 ± 0.05 |
| AACAAAAT | 0.275 ± 0.042 |
| GTCATTAA | 0.269 ± 0.035 |
| ACCCCCAA | -0.148 ± 0.053 |
| ACGTGAGC | 0.0717 ± 0.062 |
| CTGTCTCC | -0.098 ± 0.04 |

| Sequence | PBM 8-mer E-score |
| --- | --- |
| AACATATT | 0.2329 ± 0.0015 |
| CAACATGC | -0.00139 ± 0.11 |
| TCCGAGCA | -0.1624 ± 0.00048 |
| AATTAGTA | 0.281 ± 0.031 |
| CTAAATTA | 0.0224 ± 0.0043 |
| CTTAACTC | 0.0502 ± 0.01 |
| GCACACGA | -0.00209 ± 0.0015 |
| ATGGGGCA | 0.247 ± 0.015 |
| TCGCAGCA | -0.185 ± 0.015 |
| CCGTATGA | -0.0951 ± 0.073 |
| ATATGGGG | 0.255 ± 0.0087 |
| GCATATGC | 0.259 ± 0.011 |
| GCACAACC | -0.2359 ± 0.0019 |
| CACACGTC | -0.172 ± 0.057 |
| GGGCCAGA | -0.122 ± 0.054 |
| ACTGTTAG | -0.0514 ± 0.065 |
| CTAGGGTA | -0.0583 ± 0.021 |
| ATAGGGTA | 0.123 ± 0.025 |
| CTGTAATA | 0.0526 ± 0.019 |
| TCGCCCAA | -0.0719 ± 0.021 |
| CGCCGGAG | -0.226 ± 0.023 |
| CCACGTCC | -0.141 ± 0.039 |

Source: the supplement of paper PMC12636033
